{"source": "the supplement of paper PMC4723716", "note": "Whole data set: some 3,600 compounds, median “viability index relative to DMSO control” near 0.81, cut for the lowest 2% near 0.13. The sample holds the lowest values, similar compounds and a random draw of the others, so the mix is not that of the screen.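 Note: Saponin-lysis sexual stage assay in serum-free medium: MitoTracker Red CMXRos staining plus saponin, high-content imaging, particle count per well divided by plate mean of DMSO wells.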"}
{"tested_on": "Plasmodium falciparum NF54 stage V gametocytes", "assay": "viability index relative to DMSO control (fraction); higher = less gametocyte killing", "conditions": "1.25 µM, incubation time: 72 h"}
{"molecule": "CC(=O)N(C1=C(N2CCCC2)C(=O)c2ccccc2C1=O)c1cccc(F)c1", "viability index": 1}
{"molecule": "CC(=O)N(C1=C(N2CCOCC2)C(=O)c2ccccc2C1=O)c1ccc(F)c(F)c1", "viability index": 0.0694}
{"molecule": "c1ccc(Nc2nc(-c3ccccn3)cs2)nc1", "viability index": 0.0653}
{"molecule": "CCOC(=O)c1c(Cl)nnc(-c2ccccc2)c1-c1ccccc1", "viability index": 0}
{"molecule": "CCOC(=O)c1ccc(N(C(=O)Cc2c[nH]c3ccccc23)C(C(=O)NC2CCCCC2)c2cccc(OC)c2OC)cc1", "note": "(stereo unspecified)", "viability index": 0.849}
{"molecule": "CC(=NNC(=O)c1ccc(C)cc1)c1ccccn1", "viability index": 0.294}
{"molecule": "CC(=O)N(C1=C(N(C)C)C(=O)c2ccccc2C1=O)c1ccc(Cl)cc1", "viability index": 0.208}
{"molecule": "CNC(=O)c1nn(C)c2c1CC(NCC1CCCCC1)CC2", "note": "(stereo unspecified)", "viability index": 0.702}
{"molecule": "COc1cccc(CNc2cc(C(=O)NCCNC(C)=O)cc(S(=O)(=O)N(C)C)c2)c1OC", "viability index": 1.32}
{"molecule": "CCOC(=O)c1[nH]nc(C(=O)c2ccccc2)c1-c1ccccc1", "viability index": 1.27}
{"molecule": "CN(C)CCN1CCN(c2ccnc3cc4ccccc4cc23)CC1", "viability index": 0.84}
{"molecule": "c1ccc2c(c1)[nH]c1c(NCCN3CCCCC3)ncnc12", "viability index": 1.09}
{"molecule": "C=CCOC(=O)C1=C(C)N2CCSC2=C(C#N)C1c1ccco1", "note": "(stereo unspecified)", "viability index": 1.13}
{"molecule": "COc1ccc(-c2c[n+](CC(=O)c3cccc(OC)c3)c3n2CCC3)cc1", "viability index": 0.74}
{"molecule": "CCOC(=O)c1c(-c2ccccc2)oc2c1C(=O)c1ccccc1C2=O", "viability index": 0.461}
{"molecule": "Cc1c(Cl)cccc1NC(=O)CCC(=O)NNC(=O)c1ccccc1", "viability index": 0.9}
{"molecule": "CCOc1ccccc1NC(=O)Cn1c(=O)n(Cc2ccccc2)c(=O)c2c(C)c(C(=O)N(C)C)sc21", "viability index": 0.83}
{"molecule": "Cn1c(=O)c(Cl)c2c3c(c(Cl)ccc31)C(=O)c1ccccc1-2", "viability index": 0.0761}
{"molecule": "O=[N+]([O-])c1ccc2nc(NC3CCCCC3)c(NC3CCCCC3)nc2c1", "viability index": 0.86}
{"molecule": "O=C(Nc1ccc(-c2nc3ccccc3[nH]2)cc1)c1ccc(-c2cccc([N+](=O)[O-])c2)o1", "viability index": 0.751}
{"molecule": "CN(C)CCCNc1cc(-c2ccccc2)nc2ccccc12", "viability index": 0.913}
{"molecule": "Cc1c(CN2CCC(N3CCC(C(=O)NC4CC4)CC3)CC2)[nH]c2c(Cl)cccc12", "viability index": 0.865}
{"molecule": "COc1ccc(-c2cc(C3CCN(c4nc(N)c5cc(OC)c(OC)cc5n4)CC3)n[nH]2)cc1OC", "viability index": 1.17}
{"molecule": "COc1ccccc1NC1=CC(=NS(=O)(=O)c2ccccc2)c2ccccc2C1=O", "viability index": 0.247}
{"molecule": "O=C(Nc1ccc2oc(-c3ccccc3F)nc2c1)c1ccc([N+](=O)[O-])o1", "viability index": 0.128}
{"molecule": "COc1cccc(CNC(=O)Cn2ncc3c(=O)oc4ccc(C)cc4c32)c1", "viability index": 0.843}
{"molecule": "CCN(CC)Cc1cc(Nc2ccnc3cc(Cl)ccc23)ccc1O", "viability index": 0.873}
{"molecule": "COc1ccc2sc(Nc3nc(-c4ccccn4)cs3)nc2c1", "viability index": 0.876}
{"molecule": "CC(=O)c1ccc(N2CCN(Cc3cc(-c4ccnc5cc(Cl)ccc45)ccc3O)CC2)cc1", "viability index": 0.433}
{"molecule": "CC(C)(C)c1ccc(Cn2nnc3c(O)nc(C4CCN(C(=O)c5ccccc5)CC4)nc32)cc1", "viability index": 0.736}
{"molecule": "COCCCNC(=O)C=Cc1ccc(C(C)C)cc1", "viability index": 0.976}
{"molecule": "O=[N+]([O-])c1cc([N+](=O)[O-])c2cccnc2c1Nc1cccc2cccnc12", "viability index": 0.209}
{"molecule": "CCC(C)NCC(O)(c1ccc(Cl)cc1)c1ccc(Cl)cc1", "note": "(stereo unspecified)", "viability index": 0.699}
{"molecule": "CC1(C)Cc2c(sc(NC(=O)CCl)c2C#N)CO1", "viability index": 0.556}
{"molecule": "CC(=O)N(C1=C(N(C)C)C(=O)c2ccccc2C1=O)c1ccc(F)c(F)c1", "viability index": 0.0288}
{"molecule": "O=C(Nc1ccc(F)c(F)c1)c1ccccc1[N+](=O)[O-]", "viability index": 1.03}
{"molecule": "COc1ccc(C2CC(=O)C3=C(C2)NC(=O)CC3c2ccc([N+](=O)[O-])cc2)cc1OC", "note": "(stereo unspecified)", "viability index": 0.406}
{"molecule": "CC(=O)N(C1=C(N2CCCCC2)C(=O)c2ccccc2C1=O)c1ccc(F)cc1", "viability index": 0.721}
{"molecule": "CC(=O)N(C1=C(N2CCN(C)CC2)C(=O)c2ccccc2C1=O)c1cc(C)cc(C)c1", "viability index": 0.521}
{"molecule": "CCOc1cc([N+](=O)[O-])cc(C=Nc2cccc(NC(=O)c3ccco3)c2)c1O", "viability index": 0.989}
{"molecule": "Cc1ccc(Nc2nc(-c3ccccn3)cs2)cc1", "viability index": 0.127}
{"molecule": "CC1CCN(C(=O)C(C)N(c2ccccc2)S(C)(=O)=O)CC1", "note": "(stereo unspecified)", "viability index": 0.917}
{"molecule": "O=[N+]([O-])c1ccc(N2CCCN(C(=S)Nc3ccc(F)cc3Br)CC2)nc1", "viability index": 0.261}
{"molecule": "O=C(Nc1ccc(Oc2ccc(OC(F)(F)F)cc2)cc1)C1CC1", "viability index": 0.693}
{"molecule": "CC(=O)N(C1=C(N(C)C)C(=O)c2ccccc2C1=O)c1cc(C)cc(C)c1", "viability index": 0.0811}
{"molecule": "S=C(NN=Cc1ccccn1)NC1CC2C=CC1C2", "note": "(stereo unspecified)", "viability index": 0.0456}
{"molecule": "CCCc1ccc(C(=O)NC(=O)c2ccccc2O)cc1", "viability index": 1.05}
{"molecule": "COc1ccc(Nc2nc(N3CCCC3)c3ccccc3n2)cc1", "viability index": 0.74}
{"molecule": "CCC(CC)=NNC(=O)C(=O)NC1CCCCC1", "viability index": 1.13}
{"molecule": "Cc1ccc(C=Cc2ccc3ccccc3[n+]2C)cc1", "viability index": 0.754}
{"molecule": "O=[N+]([O-])c1cc(C(F)(F)F)cc([N+](=O)[O-])c1Sc1cccc2cccnc12", "viability index": 0.0789}
{"molecule": "CCn1c(CSc2nc(C)cc(C)n2)nnc1SCC(N)=O", "viability index": 1.13}
{"molecule": "COc1ccccc1NC1=CC(=NS(=O)(=O)c2cccs2)c2ccccc2C1=O", "viability index": 0.0154}
{"molecule": "Cc1cc(Nc2cccc(Cl)c2)nc2ccc(NC(=O)c3cccnc3)cc12", "viability index": 0.912}
{"molecule": "CCOc1ccccc1C1C(C#N)=C(SCC(=O)Nc2ccc(Cl)cc2)NC(C)=C1C(=O)Nc1ccccc1", "note": "(stereo unspecified)", "viability index": 0.5}
{"molecule": "CCc1ccc2c(c1)C1(NN=C(c3ccc(C)cc3)S1)C(=O)N2", "note": "(stereo unspecified)", "viability index": 0.127}
{"molecule": "CCOc1ccc2nc3cc(NCc4ccco4)ccc3c(N)c2c1", "viability index": 0.775}
{"molecule": "O=C1CC(c2cccc([N+](=O)[O-])c2)c2cc3c(cc2N1)OCO3", "note": "(stereo unspecified)", "viability index": 0.839}
{"molecule": "O=[N+]([O-])c1ccc(N2CCCN(C(=S)Nc3ccccc3)CC2)nc1", "viability index": 0.0788}
{"molecule": "Cc1ccc(-c2nc3cc(NC(=O)c4ccc([N+](=O)[O-])o4)ccc3o2)cc1Br", "viability index": 0.0755}
{"molecule": "C=CCCC(=O)N1CCC(C(=O)Nc2ccc(-c3nc4ccccc4o3)cc2)CC1", "viability index": 0.846}
{"molecule": "N=c1c2c(n(Cc3ccccc3)c3c1CCC3)CCC2", "viability index": 0.87}
{"molecule": "O=C(Nc1ccc(-c2nc3ccccc3[nH]2)cc1)c1ccc(-c2ccc(Cl)cc2)o1", "viability index": 0.725}
{"molecule": "COc1ccc2[nH]c(SCC(=O)Nc3cccc(NC(=O)CSc4nc5cc(OC)ccc5[nH]4)n3)nc2c1", "viability index": 0.353}
{"molecule": "CC(=O)N(C1=C(N(C)C)C(=O)c2ccccc2C1=O)c1cccc(F)c1", "viability index": 0.0612}
{"molecule": "Cc1cc([N+](=O)[O-])ccc1-c1ccc(C(=O)Nc2ccc(-c3nc4ccccc4[nH]3)cc2)o1", "viability index": 0.622}
{"molecule": "CC1CCc2c(sc(NC(=O)c3ccccc3F)c2C(=O)NCc2ccccc2)C1", "note": "(stereo unspecified)", "viability index": 1.42}
{"molecule": "Cc1nonc1C(=O)NN=Cc1ccc([N+](=O)[O-])o1", "viability index": 0.871}
{"molecule": "CCCOC(=O)C1=C(C)NC2=C(C(=O)CC(c3ccc(OC)c(OC)c3)C2)C1c1cccc(Br)c1", "note": "(stereo unspecified)", "viability index": 0.83}
{"molecule": "CCCOC(=O)C1=C(C)NC2=C(C(=O)CC(c3ccc(OC)c(OC)c3)C2)C1c1ccc([N+](=O)[O-])cc1", "note": "(stereo unspecified)", "viability index": 0.514}
{"molecule": "COc1ccc2c(c1)OC(O)(C(F)(F)C(F)(F)F)CC2=O", "note": "(stereo unspecified)", "viability index": 0.6}
{"molecule": "CCC(=O)NC(c1ccccc1Cl)c1cc(Cl)c2cccnc2c1O", "note": "(stereo unspecified)", "viability index": 0.86}
{"molecule": "Oc1cccc(Nc2nc(NCc3ccco3)c3ccccc3n2)c1", "viability index": 0.595}
{"molecule": "CCC(C)(C)c1ccc(Oc2ccc(NC(=O)c3ccc([N+](=O)[O-])o3)cc2)cc1", "viability index": 0.362}
{"molecule": "COc1ccc(CNC2CCN(c3cccc(NC(=O)C4CC4)c3)CC2)cc1", "viability index": 1.12}
{"molecule": "CC(=O)N(C1=C(N2CCOCC2)C(=O)c2ccccc2C1=O)c1ccc(I)cc1", "viability index": 0.14}
